Results as given in PubChem BioAssay AID652054 (National Center for Advancing Translational Sciences (NCATS), 2013).
Among all 360,000 compounds or so, about 9,100 (2.5%) were called active. Not shown: some 4% with an inconclusive outcome. Only a selection was taken, and actives are over-represented in it overall. Values without a mark were called inactive. No stated cut-off is given here; in the data, active means max response below about -50%; inconclusive means no clear call, values can overlap the other calls; inactive means above that.
On the % scale 0 is the no-effect control and ±100 the full control effect.

The compounds below were run against D(3) dopamine receptor (Homo sapiens) (UniProt P35462) (assay: qHTS of D3 Dopamine Receptor Antagonist: qHTS). Details: D3R cells, DiscoveRx beta-arrestin luminescence, antagonist mode; hits give low values.
Chain of D(3) dopamine receptor (Homo sapiens) (P35462 whole entry, looked up): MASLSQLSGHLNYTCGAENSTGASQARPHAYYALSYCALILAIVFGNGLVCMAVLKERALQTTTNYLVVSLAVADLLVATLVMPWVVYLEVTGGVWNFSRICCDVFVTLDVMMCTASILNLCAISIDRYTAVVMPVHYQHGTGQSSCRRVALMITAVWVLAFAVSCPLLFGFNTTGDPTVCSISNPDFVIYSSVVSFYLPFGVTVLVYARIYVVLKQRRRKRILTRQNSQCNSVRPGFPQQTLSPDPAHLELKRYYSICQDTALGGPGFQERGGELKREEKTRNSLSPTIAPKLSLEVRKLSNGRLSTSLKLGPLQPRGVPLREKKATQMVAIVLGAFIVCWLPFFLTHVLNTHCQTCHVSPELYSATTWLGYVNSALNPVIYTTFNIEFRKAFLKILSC
Outline: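 Cells plated overnight at 1500 cells/well, then exposed to library compounds with dopamine controls for 90 minutes at 37 degrees C. DiscoveRx reagent added for 30–60 minutes at room temperature; luminescence read, quantitative HTS format.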
`CSc1ccccc1NC(=O)CN(C)CC(=O)Nc1ccc(Cl)cc1[N+](=O)[O-]` was tested, and the max response, negative = inhibition was -10.8%. Compound `CC(C)(C)N(CC#CCC(O)(c1ccccc1)C1CCCC1)CCO` (centres undefined) has a max response, negative = inhibition of 11.7%. In the case of `CCN(CC)c1ccc(/C=N/Nc2nc(C)cc(C)n2)c(O)c1`, the max response, negative = inhibition is reported as -81.5% (active). Compound `Cc1ccc(C(=O)N2CCN(S(=O)(=O)N3CCOCC3)CC2)cc1` has a max response, negative = inhibition of -16.1%. With `CC1=C(C(=O)N(C(C)C)C(C)C)CC(CC(=O)NCCCCc2ccccc2)C(=O)N1CCC1=CCCCC1` (centres undefined) the max response, negative = inhibition was -16.1%. With `CCOC(=O)[C@]12CCC=C1N(Cc1ccco1)C(=O)[C@H](CC(=O)NCc1cccc(C(F)(F)F)c1)C2` the max response, negative = inhibition was -18.6%. In the case of `O=C(Nc1nccs1)C1CCCN1S(=O)(=O)c1cccc2cccnc12` (centres undefined), the max response, negative = inhibition is reported as -56.6% (active). With `OCC1OC(n2cnc3c(N4CCCC4)ncnc32)C(O)C1O` (centres undefined) the max response, negative = inhibition was 10.4%. For `CCOc1ccccc1OCCCNCc1ccccc1`, the max response, negative = inhibition was -58.9% (active). `CCOC(=O)C1CCN(C(=O)c2ccccc2N(C)S(=O)(=O)c2ccccc2)CC1` gave a max response, negative = inhibition of -4.73%. Compound `O=C(NCc1cccnc1)c1ccc2nc([C@@H]3O[C@H](CO)[C@H](O)[C@H](O)[C@H]3O)[nH]c2c1` has a max response, negative = inhibition of 40.4%. `COC(=O)c1ccccc1N=NNc1ccc([N+](=O)[O-])cc1` showed a max response, negative = inhibition of 8.12%. For `O=C(COc1cc2oc(=O)c3c(c2cc1Cl)CCC3)NCCCN1CCOCC1`, the max response, negative = inhibition was -19%. `CCOC(=O)CCC(=O)OCC(=O)NC(C)C1CC2CCC1C2` (centres undefined) was tested, and the max response, negative = inhibition was -55.1% (active). Compound `O=C1CC[C@@H](C(=O)N2CSC[C@@H]2C(=O)Nc2ccc(C(F)(F)F)cc2)N1` has a max response, negative = inhibition of -3.96%. For `CC1(C)Cc2ccccc2/C(=C/C(=O)c2ccccc2)N1`, the max response, negative = inhibition was 3.22%. `Cc1cc(C)cc(C(=O)NC(=S)Nc2ccc3[nH]c(=O)[nH]c3c2)c1` was tested, and the max response, negative = inhibition was -10.1%. For `Cc1cccc(C(=O)OCC(=O)NC(C)C2CC3CCC2C3)c1O` (centres undefined), the max response, negative = inhibition was -13.8%. `Cc1cc2cc3n(c2nn1)N=C(Cl)CC3` showed a max response, negative = inhibition of 10.6%. Work on `O=Nc1c(O)cc(O)c2ccccc12` yielded a max response, negative = inhibition of 9%. `Cc1ccc(/C=N/NC(=O)COc2ccccc2-c2ccccc2)cc1` was tested, and the max response, negative = inhibition was 25.4%. Work on `COc1ccc(N2CCN(C(=O)c3cccs3)CC2)cc1` yielded a max response, negative = inhibition of -4.36%. Work on `CC1(C(=O)NCc2ccc3c(c2)OCO3)CCN1C(=O)Cc1cccc2ccccc12` (centres undefined) yielded a max response, negative = inhibition of -2.93%. `Cc1ccc(S(=O)(=O)NC(=O)N2CCCC(C)(C)C2)cc1` gave a max response, negative = inhibition of 2.79%. Compound `Cc1ccc(CNCc2ccc3c(c2)OCO3)c(C)c1` has a max response, negative = inhibition of -3.23%. `O=C(Nc1cccc2ccccc12)c1[nH]c(-c2ccccc2)c2c1C(=O)N(C1CC1)C2=O` showed a max response, negative = inhibition of 81%. `Cc1cc(C)c(OCCN2CC(C)OC(C)C2)c(Br)c1` (centres undefined) was tested, and the max response, negative = inhibition was -21.2%. `O=C(Nc1cc(F)ccc1F)c1ccc2c(=O)n3c(nc2c1)CCC3` showed a max response, negative = inhibition of 8.55%. With `NC(=O)CSc1nnc(NC(=O)c2ccc(Br)o2)s1` the max response, negative = inhibition was 4.15%.
